Screens deposited in PubChem BioAssay by National Center for Advancing Translational Sciences (NCATS).
KinaseGlo FLuc: Counterscreen for Luciferase (Kinase-Glo TM) Inhibition. Luciferin 4-monooxygenase (Photuris pensylvanica), Q27757. Potency, µM (doses to about 38.3 µM), without a hit: at the highest dose activity change, negative = inhibition, hits mostly inhibitors. Kinase-Glo luciferase, ATP luminescence, 8 min. AID 1379, 2008. 200,000 tested, 0.28% active; further: on the % scale 0 is the no-effect control and ±100 the full control effect; nearly all actives have a fitted effect of over 60% in size
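Recombinant Kinase-Glo luciferase, 10 uM ATP (linear range), luciferin; imidazole pH 7.2 / KCl / MgCl2 / Tween / BSA buffer; 8 min RT; luminescence.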
SMN2 splice up: qHTS Assay for Enhancers of SMN2 Splice Variant Expression. HEK293 SMN2-luciferase splicing reporter, luminescence, 30-36 h. AID 1458, 2008. Potency, µM (series often up to 46.1 µM), without a hit: at the top dose activity change, positive = activation, most hits filed as activators. 210,000 tested, 2.8% active; further: % of control where 0% means no effect; nearly all actives have a fitted effect of over 55% in size
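HEK293 cells carry an SMN2 […]–luciferase reporter in which exon 7 inclusion puts luciferase in frame. Cells were plated 10-12 h before compound addition, then incubated 30-36 h at 37C. ONE-Glo luminescence was read; sodium butyrate at 4.5 mM final served as control.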
NPC1 prom act: qHTS Assay for NPC1 Promoter Activators; Huh7 NPC1 promoter luciferase reporter, 24 h; Potency, µM (highest dose often 9.22 µM), for inactives: top-dose activation, usual class: activators; 320,000 tested, 2.4% active; AID 485313, 2010; further: % of control where 0% means no effect; nearly all actives have a fitted effect of over 60% in size
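Compounds in DMSO were transferred onto Huh7 NPC1-luciferase reporter cells pre-incubated 2 h; after 24 h at 37 °C, Amplite reagent was dispensed and luminescence recorded 10 min later.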
FLuc modulator: qHTS profiling assay for firefly luciferase inhibitor/activator using purifed enzyme and Km concentrations of substrates (counterscreen for miR-21 project) | purified FLuc, Km substrates, luminescence inhibition | AID 588342, 2011 | Luciferin 4-monooxygenase (Photinus pyralis), P08659 | Potency, µM (titrated, usually from 57.5 µM), for inactives: at the top dose activity change, negative = inhibition, hits mostly inhibitors | 360,000 tested, 6.9% active;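 further: plate controls were vehicle for no effect and reference inhibitor for full effect; nearly all actives have a fitted effect of over 55% in size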
Target sequence (P08659 whole entry, looked up): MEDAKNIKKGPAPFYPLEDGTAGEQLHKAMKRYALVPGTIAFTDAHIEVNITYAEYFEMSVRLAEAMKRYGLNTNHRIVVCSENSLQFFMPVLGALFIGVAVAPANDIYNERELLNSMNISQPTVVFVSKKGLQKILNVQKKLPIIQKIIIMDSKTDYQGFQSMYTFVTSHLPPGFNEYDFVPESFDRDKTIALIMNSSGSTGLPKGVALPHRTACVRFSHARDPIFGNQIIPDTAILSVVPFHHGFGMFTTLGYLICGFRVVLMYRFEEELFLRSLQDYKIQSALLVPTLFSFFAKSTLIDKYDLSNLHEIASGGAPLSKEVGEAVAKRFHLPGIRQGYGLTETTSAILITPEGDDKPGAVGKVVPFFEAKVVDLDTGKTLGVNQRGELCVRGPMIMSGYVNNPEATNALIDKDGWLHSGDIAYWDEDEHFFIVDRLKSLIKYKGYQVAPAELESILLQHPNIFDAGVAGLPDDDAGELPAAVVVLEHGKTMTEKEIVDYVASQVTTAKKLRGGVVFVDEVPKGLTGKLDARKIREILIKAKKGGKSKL
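Purified P. pyralis luciferase (10nM final) with 10uM D-luciferin and 10uM ATP (Km levels) in 50mM Tris acetate pH 7.5, 10mM Mg acetate, 0.01% Tween-20, 0.05% BSA; qHTS 6-point titration, ~60 µM downward; luminescence read.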
Rab9 promoter act: qHTS Assay for Rab9 Promoter Activators; Huh7 Rab9 promoter-luciferase reporter, luminescence, 24 h; Potency, µM (series often up to 9.22 µM), for inactives: top-dose activation, negative = inhibition, actives largely listed as activators; 320,000 tested, 2.8% active; AID 485297, 2010; further: % of control where 0% means no effect; nearly all actives have a fitted effect of over 60% in size
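Cells were plated at 1500 per well in reduced-serum medium with 10% FBS and left 2 h. Compound in DMSO was then added for 24 h at 37 °C. Reporter signal was read by luminescence after 10 min with luciferase detection reagent.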
ELG1 genotox: qHTS screen for small molecules that induce genotoxicity in human embryonic kidney (HEK293T) cells expressing luciferase-tagged ELG1; AID 504466, 2011; HEK293T ELG1-luciferase reporter, luminescence, 16 h; 330,000 tested, 1.3% active; Potency, µM (titrated, usually from 46 µM), for inactives: at the highest dose activity change, positive = activation, usual class: activators; further: % of control where 0% means no effect; nearly all actives have a fitted effect of over 60% in size
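Luminescence read-out: rising ELG1-luciferase signal, reflecting elevated ELG1 protein under genetic stress, flags genotoxic compounds. Cells were treated for 16 hr at 37 °C before ONE-Glo detection.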
Numbers without * were called inactive; ? = inconclusive; . = no result given; [ ] = another dose, or the depositor's remark. A selection: hits, their analogues and other compounds. The true share with any hit is near 7.3%. The call rests on the fitted dose curve; in most records, active means well fitted curve in the direction sought with a large enough effect; inconclusive means small, poorly fitted or top-dose-only effect, or another doubt; inactive means no such curve, though single readings can be large; an effect the other way counts as inactive or inconclusive. Potency means the concentration at half of the fitted maximal effect.

SMILES	KinaseGlo FLuc	SMN2 splice up	NPC1 prom act	FLuc modulator	Rab9 promoter act	ELG1 genotox
COc1ccc(NC(=O)c2sc(SC)nc2N)cc1	-10%	13µM*	?	12µM*	?	18µM*
Cc1cccc(-c2nc3scc(CCNC(=O)c4ccc(Br)o4)n3n2)c1	.	.	.	-6%	.	.
CC(C)Cc1ccc(-c2cc(=O)[nH][nH]2)cc1	-2%	0%	0%	17µM*	17%	4%
Cn1c(-c2ccc(F)cc2)cnc1SCC(=O)Nc1ccccc1N1CCOCC1	-7%	13µM*	1.6µM*	0.95µM*	1.3µM*	1.8µM*
COc1cc(C(=O)Nc2ccc(OCC(=O)O)cc2)cc(OC)c1OC	0%	-10%	3%	4%	16%	1%
Cc1cc(Br)c2c(c1)/C(=C/C(=O)c1cccs1)C(=O)N2	1%	3%	-9%	-18%	-14%	5%
COc1ccc2occ(C(=O)c3ccc(N)cc3)c2c1	.	.	1.4µM*	6µM*	0.63µM*	?
CN(C)c1ccc(NC(=O)c2ccc3nsnc3c2)cc1	-4%	22µM*	?	5.4µM*	3.2µM*	2.6µM*
O=C(Nc1ncccc1Cl)c1ccc2c(c1)OCCO2	?	10µM*	3.2µM*	13µM*	2.5µM*	5.2µM*
CCOc1ccc(CNC(=O)CCS(=O)(=O)Cc2ccccc2C)cc1OC	-1%	14%	-2%	-1%	0%	0%
COc1ccc(CN(C(=O)c2ccc(CN3CCOCC3)o2)C(C(=O)NCC2CCCO2)c2ccc(F)cc2)cc1 (stereo not drawn)	-2%	.	0%	-6%	-7%	-1%
CN(C)S(=O)(=O)c1cccc(NC(=O)CO/N=C(\N)c2ccccc2)c1	.	.	2%	?	-4%	6%
COc1ccc(N(C(=O)c2ccc3c(c2)OCO3)C2C=CS(=O)(=O)C2)c(OC)c1 (stereo not drawn)	.	.	-2%	1%	0%	-1%
CCCn1nnnc1SCC(=O)NCc1cccs1	0%	-5%	-3%	2%	-7%	3%
O=C(Nc1cccc(S(=O)(=O)N2CCCCC2)c1)c1ccc2ccccc2n1	4%	-23%	-2%	?	14%	2%
COc1ccc(-n2nnc3c(=O)n(CC(=O)Nc4ccc5c(c4)OCCO5)cnc32)cc1OC	.	.	-3%	1%	-2%	?
CCCCOc1ccc(-n2nc(C)cc2C)nn1	-3%	-13%	?	17µM*	?	18%
COc1ccc(CC(=O)OCC(=O)Nc2ccc(C(=O)Nc3ccc(OC)cc3)cc2)cc1	.	.	13%	-2%	16%	12%
CCCN1C(=O)S/C(=C\c2ccc(N3CCOCC3)o2)C1=O	9%	-23%	22%	?	?	?
O=C1C(c2ccnc3ccccc23)=C(O)c2ccccc21	?	0.4µM*	2.5µM*	0.11µM*	?	?
CCOC(=O)c1[nH]c(C)c(C(=O)c2ccc(C)cc2)c1C	0%	4%	-9%	?	-10%	21µM*
COc1cc([N+](=O)[O-])ccc1N1C(=O)C2C3C=CC(C4CC34)C2C1=O (stereo not drawn)	2%	-14%	-10%	13µM*	0%	-3%
Cc1ccc(O)c(NC(=O)c2cc(-c3ccc4c(c3)OCO4)on2)c1	.	17%	.	?	.	.
COc1ccc(NC(=O)c2cc3cc(OC)ccc3oc2=N)cc1	6%	-22%	9%	9.5µM*	-1%	10%
COc1ccc(C)cc1NC(=O)Cn1c(=O)nc(-c2ccccc2F)c2cc(Cl)ccc21	.	.	.	-9%	.	.
SMILES	KinaseGlo FLuc	SMN2 splice up	NPC1 prom act	FLuc modulator	Rab9 promoter act	ELG1 genotox
O=c1[nH]c2ccccc2nc1/C=C/c1ccc(O)cc1	-7%	.	?	6.7µM*	3.5µM*	?
Cc1ccc(NC2=CC(=O)CC(c3ccco3)C2)c(N)c1 (stereo not drawn)	3%	-7%	8%	1%	6%	3%
O=C(N/N=C/C(Br)=C/c1ccccc1)c1ccc([N+](=O)[O-])cc1	.	.	-1%	2%	0%	0%[9.26 µM]
Cc1cc(N)n2ncc(-c3ccc(F)cc3)c2n1	2%	?	?	11µM*	3.2µM*	16µM*
COc1ccccc1C(=O)N1CCN(c2nc3cc(C)c(C)cc3cc2C#N)CC1	0%	-85%	2%	-14%	-3%	0%
Cc1ccc(S(=O)(=O)N2CCN(C(=O)c3sccc3-c3ccccc3)CC2)cc1	.	.	-2%	1%	3%	-8%
N#C/C(=C/c1ccc(N2CCCCCC2)o1)c1cccc(F)c1	-18%	13µM*	3.5µM*	5.4µM*	4µM*	5.8µM*
O=C(NNC(=O)c1ccccc1O)c1ccco1	-3%	?	?	19µM*	?	?
COc1ccc(CC(=O)NNC(=O)COc2ccc3ccccc3c2)cc1	-1%	5%	1%	1%	-12%	0%
COc1ccc(/C=N/NC(=O)CSc2nnc(C)n2-c2ccccc2)c(OC)c1OC	0%	-6%	1%	-1%	1%	-5%
CCN(c1cccc(C)c1)S(=O)(=O)c1nnc(NC(=O)c2ccccc2Cl)s1	.	.	.	13µM*	.	.
Cc1[nH]c(=O)[nH]c(=O)c1S(=O)(=O)N1CCN(c2cccc(Cl)c2)CC1	-1%	-4%	9%	-2%	2%	1%
COc1cc(/C=N/NC(=O)c2cccc([N+](=O)[O-])c2)cc(OC)c1O	-2%	1%	-3%	-14%	-4%	-1%
COc1ccc(OC(C)C(=O)NCCC2=CCCCC2)cc1 (stereo not drawn)	2%	-2%	-9%	-4%	-4%	0%
O=C(CNC(=O)c1cccs1)c1ccc(Br)cc1	.	.	0.79µM*	9.5µM*	0.45µM*	?
C=CCn1c(COc2ccc(OC)cc2)nc2ccccc21	.	.	?	17µM*	?	?
Cc1ccc(C)c(NC(=O)c2cc(S(=O)(=O)NCCc3ccccc3)ccc2F)c1	.	.	.	-10%	.	.
O=C(COC(=O)c1cc(Br)ccc1O)NC12CC3CC(CC(C3)C1)C2	.	.	.	.	.	0%
COc1ccc(C(=O)Nc2ccc3c(c2)OCCO3)cc1Br	.	.	1µM*	1.5µM*	1.3µM*	?
